Screens as filed in PubChem.
Sampled rows, rich in hits. Any-hit rate of the full collection: about 2.4%.
D2 ag-1 = Beta-Arrestin HTS for Positive Allosteric Modulators of the Human D2 Dopamine Receptor: Agonists. D(2) dopamine receptor (Homo sapiens), P14416. activation, % (test concentration not listed). DiscoveRx PathHunter D2 beta-arrestin, luminescence, 90 min; 100% = 57 uM dopamine signal. 360,000 tested, 0.084% active; in the data active means activation above about 40%; inconclusive means between about 15% and that limit
Target sequence (P14416 whole entry, looked up): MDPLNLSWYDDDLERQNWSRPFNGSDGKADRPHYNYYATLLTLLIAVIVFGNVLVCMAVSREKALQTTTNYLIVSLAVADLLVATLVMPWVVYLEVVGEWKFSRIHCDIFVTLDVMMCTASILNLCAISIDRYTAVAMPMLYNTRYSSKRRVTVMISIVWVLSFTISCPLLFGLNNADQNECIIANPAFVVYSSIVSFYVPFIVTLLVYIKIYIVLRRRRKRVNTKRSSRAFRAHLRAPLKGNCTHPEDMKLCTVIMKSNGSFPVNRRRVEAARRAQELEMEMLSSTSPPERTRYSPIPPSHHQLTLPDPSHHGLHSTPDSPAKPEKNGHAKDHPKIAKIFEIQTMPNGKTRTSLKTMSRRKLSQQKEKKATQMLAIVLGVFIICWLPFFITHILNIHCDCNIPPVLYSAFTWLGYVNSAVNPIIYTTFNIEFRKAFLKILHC
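DiscoveRx PathHunter D2 beta-arrestin cells (2,100/well) attached overnight, then compound-stimulated 90 min at 37 C in HBSS/10 mM HEPES/0.1% Tween-20 buffer; beta-galactosidase complementation read by luminescence after 1 h at ambient temperature. Dopamine 57 uM final (EC100) as control.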
D2 antagonist = HTS Assay for Allosteric Antagonists of the Human D2 Dopamine Receptor: Primary Screen for Antagonists; inhibition, % at 10 µM; D(2) dopamine receptor (Homo sapiens), P14416; 340,000 tested, 2% active; HEK293 TREx D2 cells, calcium flux, dopamine EC80; in the data active means inhibition above about 30%; inactive means below that, where a call was filed; further: 0% is about no effect
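Tetracycline-induced HEK293 T-REx cells expressing D2 force-coupled to calcium signalling were dye-loaded, exposed to compound for 180 s, then challenged with an EC80 of dopamine; calcium flux was followed kinetically for a further 180 s.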
D2 ag-2 = HTS Assay for Allosteric Agonists of the Human D2 Dopamine Receptor: Primary Screen for Agonists; D(2) dopamine receptor (Homo sapiens), P14416; HEK293 T-REx D2 cells, calcium flux agonist mode; activation, % at 2 µM; 340,000 tested, 0.53% active;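 active means activation over 3 SD above normal in the single-dose calcium agonist read, cut at about 30% in these data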; further: 0% is about no effect
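Agonism is scored from calcium flux in a force-coupled, inducible HEK293 cell line expressing D2, read kinetically for 180 s after compound addition against dopamine controls.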
D2 PAM-1 = HTS Assay for Positive Allosteric Modulators of the Human D2 Dopamine Receptor: Primary Screen for Potentiators | D(2) dopamine receptor (Homo sapiens), P14416 | 340,000 tested, 0.34% active | potentiation, % at 10 µM | HEK293 T-REx D2, calcium flux, EC20 dopamine potentiation;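 active means potentiation over 3 SD above the plate norm, cut at about 30% in these data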; further: 0% is about no effect
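Using a no-wash calcium dye in inducible, force-coupled HEK293 Trex cells expressing D2, we tracked fluorescence each second for 180 s after compound, then for 180 s after EC20 dopamine to detect augmented signalling.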
D2 PAM-2 = Beta-Arrestin HTS for Positive Allosteric Modulators of the Human D2 Dopamine Receptor: Potentiators | D(2) dopamine receptor (Homo sapiens), P14416 | DiscoveRx D2 beta-arrestin cells, luminescence, 90 min; 100% = 57 uM dopamine signal | potentiation, % (test concentration not listed) | 360,000 tested, 0.23% active; in the data active means potentiation above about 50%; inconclusive means mostly about 30% to 49%
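D2 cells co-treated with compound plus 50 nM dopamine (EC20) for 90 min at 37 deg C to detect potentiation. Beta-arrestin recruitment was read as enzyme-fragment luminescence after 1 h at ambient temperature. Full response was set by 57 uM dopamine.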
D3 ag = qHTS of D3 Dopamine Receptor Agonist: D3 Dopamine Receptor B-arrestin Agonist Confirmatory Assay; shares compounds with D2 ag-2; DiscoveRx D3 beta-arrestin cells, luminescence, 90 min; Potency, µM (titrated, usually from 76.9 µM), inactives show at the top dose activation, actives largely listed as activators; 2,300 tested, 4% active; AID 720506, 2013;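 further: potency means the concentration at half of the fitted maximal effect; 100% = dopamine control response; nearly all actives have a fitted effect of over 70% in size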
D2 ag-3 = qHTS of D3 Dopamine Receptor Agonist: D2 Dopamine Receptor B-arrestin Agonist Counterscreen. Potency, µM (top dose mostly 76.9 µM), inactives show at the top dose activation, most hits filed as activators. shares compounds with D2 ag-2. DiscoveRx PathHunter D2 beta-arrestin, luminescence, 90 min; response scale: percent relative to full dopamine signal. AID 720507, 2013. 2,300 tested, 5.9% active; further: potency means the concentration at half of the fitted maximal effect; % of control where 0% means no effect; nearly all actives have a fitted effect of over 70% in size
Active calls of the source: *; ! = not confirmed by another sample. Unless noted, the call rests on the fitted dose curve; in most records, active means well fitted activation curve with a large enough effect; inconclusive means small, poorly fitted or top-dose-only effect; inactive means flat fitted curve, though single readings scatter.

Screening CCCSCCCNC(=O)Cn1nc(CC)n2c(cc3c(OC)cccc32)c1=O returned D2 ag-1 -1.6, D2 antagonist -10.9, D2 ag-2 40.0*, D2 PAM-1 -9.1, D2 PAM-2 -7.1, D3 ag 15.0% and D2 ag-3 1.8%.
For O=C(CCN1CCN(c2ccccc2)CC1)Nc1ccccc1F the results were D2 ag-1 inconclusive, D2 antagonist 71.4*, D2 ag-2 70.8*, D2 PAM-1 -16.2, D2 PAM-2 -18.1, D3 ag inconclusive and D2 ag-3 25.0%.
For CN1CCN(C2CC(=O)N(c3ccc4c(c3)OCCO4)C2=O)CC1 (stereo not given) the results were D2 ag-1 -1.4, D2 antagonist -1.7, D2 ag-2 1.0, D2 PAM-1 -12.2 and D2 PAM-2 14.5.
For CCn1cc(S(=O)(=O)c2ccc(C)cc2C)c(=O)c2cc(F)c(N3CCCCC3)cc21 the results were D2 ag-2 -0.9 and D2 PAM-1 2.0.
For Cc1sc2c(c1C)c(=O)n(CCc1ccccc1)c(=O)n2Cc1cccc(F)c1 the results were D2 PAM-1 2.3.
Screening COc1ccc2oc(=O)cc(CN3CCN(C(=O)c4ccccc4Br)CC3)c2c1 returned D2 ag-2 1.3 and D2 PAM-1 2.9.
COc1ccccc1C(C)Nc1nc(-c2cccnc2)nc2ccccc12 (stereo not given) was read as D2 ag-1 -1.5, D2 antagonist -18.3, D2 ag-2 -0.9, D2 PAM-1 0.5 and D2 PAM-2 -19.1.
Cc1ncc(C[n+]2csc(CCO)c2C)c(N)n1 was read as D2 ag-1 -3.9, D2 antagonist 67.8*!, D2 ag-2 55.4*!, D2 PAM-1 -13.3, D2 PAM-2 -8.5, D3 ag -0.1% and D2 ag-3 -5.4%.
`O=C(Nc1ccn(CCCN2CCN(c3ncccn3)CC2)c(=O)n1)OCc1ccccc1` gave D2 ag-1 5.8.
Screening O=C(CN1CCN(c2ncccn2)CC1)NCc1ccccc1 returned D2 ag-1 9.4, D2 antagonist 8.3, D2 ag-2 50.4*, D2 PAM-1 -16.7, D2 PAM-2 -2.9, D3 ag 20.8% and D2 ag-3 16.1%.
Screening CC12CCC(C(=O)NNc3ccccc3)(C(=O)C1=O)C2(C)C (stereo not given) returned D2 ag-1 -2.5, D2 antagonist 11.2, D2 ag-2 1.2, D2 PAM-1 6.8 and D2 PAM-2 0.9.
For CCCc1cc(=O)oc2c3c(cc(OCC(=O)N[C@@H](CSC)C(=O)O)c12)OC(C)(C)CC3 the results were D2 ag-1 -2.5, D2 antagonist 5.0, D2 ag-2 0.0, D2 PAM-1 0.5 and D2 PAM-2 -4.4.
For CCCCN1CCNC[C@@H]1c1ccccc1 the results were D2 ag-1 -1.2, D2 antagonist -8.5, D2 ag-2 -0.4, D2 PAM-1 13.8, D2 PAM-2 -16.9, D3 ag -3.7% and D2 ag-3 -3.1%.
`CCOc1ccccc1C(=O)N(CCC(=O)OC)c1ccccn1` gave D2 ag-1 -0.1, D2 antagonist 5.2, D2 ag-2 -0.3, D2 PAM-1 -9.7 and D2 PAM-2 -15.7.
`O=C(CCCC(=O)OCC(=O)c1ccc(Cl)cc1Cl)Nc1cc(C(F)(F)F)ccc1Cl` gave D2 ag-1 -10.8, D2 antagonist 19.4, D2 ag-2 0.7, D2 PAM-1 -10.9 and D2 PAM-2 -40.3.
For O=C(NCCc1ccccc1)c1nc2nc(-c3cccs3)cc(C(F)(F)F)n2n1 the results were D2 ag-1 -1.7, D2 antagonist 40.4*, D2 ag-2 -0.3, D2 PAM-1 0.1, D2 PAM-2 -8.4, D3 ag -3.5% and D2 ag-3 6.8%.
COC(=O)c1c(-c2cccs2)csc1NC(=O)c1ccc(C(C)C)cc1 was read as D2 PAM-1 14.0.
`COc1cc(C(=O)OCc2cccc(OC)c2OC)ccc1OCC(=O)N1CCOCC1` gave D2 ag-1 -5.3, D2 antagonist -9.2, D2 ag-2 -1.4, D2 PAM-1 -4.2, D2 PAM-2 -3.9, D3 ag -0.3% and D2 ag-3 -2.9%.
`Cc1ccc(-c2cc(C(=O)NC3CCCC3)no2)cc1` gave D2 ag-1 -5.7, D2 antagonist -23.9, D2 ag-2 0.0, D2 PAM-1 5.9 and D2 PAM-2 -6.0.
Screening CCO[C@@H]1OC(C(=O)O)=C[C@H](c2csc3ccccc23)[C@H]1CCCO returned D2 ag-1 -3.4, D2 antagonist 32.0*, D2 ag-2 -0.2, D2 PAM-1 -6.1, D2 PAM-2 -3.6, D3 ag -3.2% and D2 ag-3 -2.9%.
Screening Cc1nc(-n2nc(C)c(Cc3ccc4c(c3)OCO4)c2C)sc1C(=O)Nc1cccc(Cl)c1 returned D2 ag-2 -1.8 and D2 PAM-1 0.4.
For COc1ccccc1CNCC(=O)Nc1cc(S(=O)(=O)N2CCOCC2)ccc1Cl the results were D2 ag-1 7.0, D2 antagonist 84.8*, D2 ag-2 18.8, D2 PAM-1 -11.1, D2 PAM-2 -4.1, D3 ag 18.6% and D2 ag-3 inconclusive.
COc1ccc(NC(=O)CSc2oc(-c3ccc(F)cc3)nc2S(=O)(=O)c2ccc(C)cc2)c(OC)c1 was read as D2 ag-2 0.2 and D2 PAM-1 -1.7.
For COc1cc(OC)cc(C(=O)OCC(=O)N2CCCC2)c1 the results were D2 ag-1 -3.3, D2 antagonist 12.1, D2 ag-2 -5.0, D2 PAM-1 -12.4 and D2 PAM-2 3.2.
COc1ccc(CN2C3CCC2CC(NC(=O)c2cc(OC)c(OC)c(OC)c2)C3)cc1 (stereo not given) was read as D2 ag-1 -5.7, D2 PAM-1 -28.2 and D2 PAM-2 -3.0.
